In PubChem BioAssay (Tox21):
Results filed as inconclusive are left out. Activity calls are given as the source filed them. Unless noted, calls follow the shape of the dose curve; as a rule, active = well fitted curve in the direction sought with a large enough effect in the repeat runs; inconclusive = weak or mixed curves; inactive = no such curve, though single readings can be large; an effect the other way counts as inactive or inconclusive.

Experiments:
[1] = qHTS assay to identify small molecule agonists of H2AX (AID 1224845; active = well fitted activation curve with a large enough effect in the signal ratio in the repeat runs, not every such curve was filed as active; the % refers to the signal ratio)
How it was run: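 Phospho-H2AX Ser139 measured by HTRF (ex 320 nm; em 665 and 620 nm) after 24 hr antibody incubation. Compounds, 15 concentrations, 0.76% DMSO, were applied to CHO-K1 cells for 3hr at 37C before lysis.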

[2] = qHTS assay to identify small molecule agonists of the hypoxia (HIF-1) signaling pathway (AID 1224846; active = well fitted activation curve with a large enough effect in the signal ratio in the repeat runs, not every such curve was filed as active; the % refers to the signal ratio)
How it was run: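 A low-serum medium (0.5% dialyzed FBS) holding 2,000 HRE-bla ME-180 cells per well is preincubated for 5 hrs, dosed with compounds by pintool, and kept a further 17 hrs at 37C, 5% CO2 before CCF4-AM FRET detection of beta-lactamase.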

[3] = qHTS assay to identify small molecule agonists of H2AX - cell viability counter screen (AID 1224847; calls by dose curve; also: top concentration of the series differs between compounds; nearly all actives have a fitted effect of over 30% in size)
How it was run: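 Compounds tested at 15 concentrations were incubated 3 hr at 37C with wild-type CHO-K1 cells; cellular ATP-based luminescence (CellTiter-Glo) indicated viability.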

[4] = qHTS assay to identify small molecule antagonists of the estrogen related receptor (ERR) signaling pathway from Tox21 library (AID 1224848); also: nearly all actives have a fitted effect of over 50% in size
How it was run: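 Reading was by luminescence 30 min after ONE-Glo addition. Before that, ERR cells at 2,000 per well had rested 6 h at 37 C/5% CO2 and then received pin-tooled compounds in DMSO for 18 h at 37 C.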

[5] = qHTS assay to identify small molecule agonists of the estrogen related receptor (ERR) signaling pathway from Tox21 library (AID 1224849; calls by dose curve; also: nearly all actives have a fitted effect of over 15% in size); conditions: ERR reporter cell line, ONE-Glo luciferase, 18 h; at 92.4 µM (top of the series) unless noted
How it was run: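 Screening used an NTP-provided ERR luciferase cell line. Compounds in DMSO were added 6 h after seeding and left 18 h at 37 C before a 30 min ONE-Glo step and luminescence reading.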

[6] = A CellTox Green Cytotoxicity Assay to monitor cytotoxicity in HEK293 cells - 0 hour (AID 1224869); also: nearly all actives have a fitted effect of over 50% in size; also: potency is read from the fitted curve at half-maximal effect
How it was run: (§1)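 Fluorescence intensity, read at 0, 8, 16, 24, 32 and 40 h of compound treatment, reflected dye binding to DNA of dead HEK293 cells; compounds (23 nL, DMSO) were added 5 h after plating cells with reagent.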

[7] = qHTS RealTime-Glo MT Cell Viability Assay in HepG2 cells - 40 hour (AID 1224870); also: nearly all actives have a fitted effect of over 50% in size
How it was run: (§2)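 Real-time viability: cells seeded at 600 per well together with NanoLuc and cell-permeant prosubstrate, compounds added after 5 h incubation. Luminescence tracked at 0, 8, 16, 24, 32 and 40 h of exposure.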

[8] = A CellTox Green Cytotoxicity Assay to monitor cytotoxicity in HEK293 cells - 40 hour (AID 1224871); also: nearly all actives have a fitted effect of over 45% in size; also: potency is read from the fitted curve at half-maximal effect
How it was run: as §1

[9] = qHTS RealTime-Glo MT Cell Viability Assay in HepG2 cells - 8 hour (AID 1224873); also: nearly all actives have a fitted effect of over 55% in size
How it was run: as §2

[10] = A CellTox Green Cytotoxicity Assay to monitor cytotoxicity in HEK293 cells - 24 hour (AID 1224875); also: nearly all actives have a fitted effect of over 45% in size; also: potency is read from the fitted curve at half-maximal effect
How it was run: as §1

[11] = A CellTox Green Cytotoxicity Assay to monitor cytotoxicity in HepG2 cells - 16 hour (AID 1224876); also: nearly all actives have a fitted effect of over 45% in size; also: potency is read from the fitted curve at half-maximal effect
How it was run: (§3)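 Using 1536-well format, dye-containing HepG2 suspension was seeded, allowed 5 h at 37 C/5% CO2, dosed by pintool with compounds, positive and negative controls, and imaged for fluorescence across 40 h.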

[12] = qHTS RealTime-Glo MT Cell Viability Assay in HepG2 cells - 32 hour (AID 1224877); also: nearly all actives have a fitted effect of over 55% in size
How it was run: (§4)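 Compound treatment began 5 h after plating HepG2 cells (600/well) with NanoLuc luciferase and prosubstrate. Plates stayed at 37 C for 40 h; luminescence was captured at six time points, 0 h through 40 h.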

[13] = A CellTox Green Cytotoxicity Assay to monitor cytotoxicity in HepG2 cells - 24 hour (AID 1224878); also: nearly all actives have a fitted effect of over 45% in size; also: potency is read from the fitted curve at half-maximal effect
How it was run: as §3

[14] = qHTS RealTime-Glo MT Cell Viability Assay in HEK293 cells - 0 hour (AID 1224880); also: nearly all actives have a fitted effect of over 45% in size; also: potency is read from the fitted curve at half-maximal effect; as to activity change, negative = cytotoxicity: top concentration of the series differs between compounds
How it was run: (§5)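 Viable HEK293 cells reduce a cell-permeant prosubstrate; the product diffuses out and is consumed by NanoLuc in the medium to give light. Compounds went in after a 5 h incubation and plates were read over the treatment course.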

[15] = A CellTox Green Cytotoxicity Assay to monitor cytotoxicity in HEK293 cells - 32 hour (AID 1224881); also: nearly all actives have a fitted effect of over 40% in size; also: potency is read from the fitted curve at half-maximal effect
How it was run: as §1

[16] = qHTS RealTime-Glo MT Cell Viability Assay in HepG2 cells - 24 hour (AID 1224867); also: nearly all actives have a fitted effect of over 50% in size
How it was run: as §4

[17] = qHTS RealTime-Glo MT Cell Viability Assay in HEK293 cells - 32 hour (AID 1224868)
How it was run: (§6)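 Quantitative high-throughput screen of the Tox21 10K library in HEK293: cells and RealTime-Glo reagents plated together, compound added at 5 h, luminescence monitored through 40 h at 37 C.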

[18] = qHTS RealTime-Glo MT Cell Viability Assay in HEK293 cells - 16 hour (AID 1224872)
How it was run: as §6

[19] = qHTS RealTime-Glo MT Cell Viability Assay in HEK293 cells - 40 hour (AID 1224874); conditions: RealTime-Glo luminescence; max response: stronger effect = lower value; also: nearly all actives have a fitted effect of over 50% in size
How it was run: as §5

[20] = A CellTox Green Cytotoxicity Assay to monitor cytotoxicity in HepG2 cells - 40 hour (AID 1224879); also: nearly all actives have a fitted effect of over 40% in size
How it was run: as §3
% is scaled to controls: 0 for no effect and ±100 for the full control effect.

NC(=O)C(c1ccccc1)(c1ccccc1)[C@@H]1CCN(CCc2ccc3c(c2)CCO3)C1
active: Potency [6] 21.3 µM | Potency [8] 21.3 µM | Potency [10] 21.3 µM | Potency [11] 23.9 µM | Potency [13] 21.3 µM | Potency [15] 21.3 µM
inactive: Potency [1] | Potency [2] | Potency [3] | Potency [4] | activity change, positive = activation [5] -1.44% [at 42.5 µM] | Potency [7] | Potency [9] | Potency [12] | Potency [14]

CCOC(=O)C(=O)CCc1ccccc1
inactive: Potency [1] | Potency [2] | Potency [3] | Potency [16] | Potency [17] | Potency [6] | Potency [7] | Potency [8] | Potency [18] | Potency [9] | max response [19] 0.79% | Potency [10] | Potency [11] | Potency [12] | Potency [13] | Potency [20] | Potency [14] | Potency [15]

O=C(Nc1ccc(S(=O)(=O)N2CCOCC2)cc1)c1cc(Cl)ccc1NS(=O)(=O)c1ccc(Cl)s1
active: Potency [6] 19 µM | Potency [8] 21.3 µM | Potency [10] 23.9 µM | Potency [11] 26.8 µM | Potency [14] 10.7 µM | Potency [15] 23.9 µM
inactive: Potency [1] | Potency [2] | Potency [3] | Potency [4] | activity change, positive = activation [5] -2.07% [at 42.5 µM] | Potency [17] | Potency [7] | Potency [18] | max response [19] -14.7%

CCCC(=O)Nc1ccc(O)c(C(C)=O)c1
inactive: Potency [1] | Potency [2] | Potency [3] | Potency [16] | Potency [17] | Potency [6] | Potency [7] | Potency [8] | Potency [18] | Potency [9] | max response [19] -1.71% | Potency [10] | Potency [11] | Potency [12] | Potency [13] | Potency [20] | Potency [14] | Potency [15]

COC(C)(C)CCO
inactive: Potency [1] | Potency [2] | Potency [3] | Potency [4] | activity change, positive = activation [5] 3.52% | Potency [17] | Potency [6] | Potency [7] | Potency [8] | Potency [18] | Potency [9] | max response [19] 1.17% | Potency [10] | Potency [11] | Potency [12] | Potency [13] | Potency [20] | Potency [14] | Potency [15]

NCC(=O)O
inactive: activation (H2AX phosphorylation) [1] 0.478% [at 31.6 µM] | activation [2] -0.806% [at 15.8 µM] | activity change, negative = cytotoxicity [3] 1.04% [at 31.6 µM] | activity change, negative = cytotoxicity [16] 3.17% [at 15.8 µM] | activity change, negative = cytotoxic [17] 7.53% [at 15.8 µM] | cytotoxicity [6] -0.777% [at 15.8 µM] | activity change, negative = cytotoxic [7] 0.792% [at 15.8 µM] | cytotoxicity increase [8] 1.17% [at 15.8 µM] | activity change, negative = cytotoxicity [18] 4.48% [at 15.8 µM] | viability change, negative = cytotoxic [9] 8.37% [at 15.8 µM] | max response [19] 8.51% | activity change [10] -2.36% [at 15.8 µM, stronger effect = higher value] | cytotoxicity increase [11] 8.58% [at 15.8 µM] | activity change, negative = cytotoxic [12] 0.863% [at 15.8 µM] | cytotoxicity [13] 7.92% [at 15.8 µM] | cytotoxicity increase [20] 1.98% [at 15.8 µM] | activity change, negative = cytotoxicity [14] -1.51% [at 15.8 µM] | cytotoxicity increase [15] 1.64% [at 15.8 µM]

O=C(NCCO[N+](=O)[O-])c1cccnc1
inactive: Potency [1] | Potency [2] | Potency [3] | Potency [16] | Potency [17] | Potency [6] | Potency [7] | Potency [8] | Potency [18] | Potency [9] | max response [19] 0.0315% | Potency [10] | Potency [11] | Potency [12] | Potency [13] | Potency [20] | Potency [14] | Potency [15]
